Source: PubChem BioAssay (NCI)
Compounds without any hit were thinned out: in the full panel of roughly 83,000, 20% have a hit.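 96-well plates, one dose, 48 hours. Percent growth reported; active if below 10.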 A number with no mark means an inactive call. Activity calls are given as the source filed them.

Tests used:
Assay in all cases: NCI-60 one-dose screen, 48 h (100 = growth as untreated, 0 = no growth, -100 = all killed)
SR leukemia = settings: 10 µM unless noted
RPMI-8226 leukemia = settings: 10 µM unless noted
OVCAR-8 ovarian = settings: 10 µM unless noted
OVCAR-5 ovarian = settings: 10 µM unless noted
OVCAR-4 ovarian = settings: 10 µM unless noted
SK-OV-3 ovarian = settings: 10 µM unless noted
IGROV1 ovarian = settings: 10 µM unless noted
OVCAR-3 ovarian = settings: 10 µM unless noted
NCI/ADR-RES ovarian = settings: 10 µM unless noted
T-47D breast = settings: 10 µM unless noted
BT-549 breast = settings: 10 µM unless noted
MDA-MB-435 melanoma = settings: 10 µM unless noted
SW-620 colon = settings: 10 µM unless noted
MCF7 breast = settings: 10 µM unless noted
HCT-116 colon = settings: 10 µM unless noted
HCC-2998 colon = settings: 10 µM
KM12 colon = settings: 10 µM unless noted

| Structure (SMILES) | growth (SR leukemia) | growth (RPMI-8226 leukemia) | growth (OVCAR-8 ovarian) | growth (OVCAR-5 ovarian) | growth (OVCAR-4 ovarian) | growth (SK-OV-3 ovarian) | growth (IGROV1 ovarian) | growth (OVCAR-3 ovarian) | growth (NCI/ADR-RES ovarian) | growth (T-47D breast) | growth (BT-549 breast) | growth (MDA-MB-435 melanoma) | growth (SW-620 colon) | growth (MCF7 breast) | growth (HCT-116 colon) | growth (HCC-2998 colon) | growth (KM12 colon) |
| --- | --- | --- | --- | --- | --- | --- | --- | --- | --- | --- | --- | --- | --- | --- | --- | --- | --- |
| CCN(CC)CCNC(=O)c1c(C)[nH]c(/C=C2\C(=O)Nc3ccc(F)cc32)c1C | -9.44% (active) | -10.3% (active) | 1.47% (active) | 35% | 23.9% | 26.9% | 24.6% | 67.9% | 18.4% | 80.4% | 20.2% | 3.92% (active) | -2.88% (active) | 7.17% (active) | -59.4% (active) | 1.98% (active) | 4.04% (active) |
| COC(=O)C1CCc2sc3ncnc(Nc4cn[nH]c4C(=O)Nc4ccc(CN5CCN(C)CC5)cc4)c3c21 (configuration not stated) | -25.7% (active) | 8.36% (active) | 16.6% | -2.74% (active) | 23.5% | 6.43% (active) | 4.94% (active) | 11.4% | 54.4% | 17.8% | -0.677% (active) | 22.3% | -10.9% (active) | 4.8% (active) | 3.34% (active) | 27.2% | 9.84% (active) |
| CC1=CC2c3oc(-c4ccccc4)c(C(=O)c4ccccc4)c3CNC2C=C1 (configuration not stated) | 89.6% | 105% | 83.6% | 88.8% | 117% | 83.3% | 102% | 106% | 94.6% | 91.3% | 103% | 107% | 97.1% | 84.2% | 92.2% | 102% | 101% |
| Cc1cc(Nc2ncnc3ccc(NC4=NC(C)(C)CO4)cc23)ccc1Oc1ccn2ncnc2c1 | -14.4% (active) | 24.3% | 37.3% | 14.3% | 44.2% | 14.6% | -19.6% (active) | 46.8% | 63.3% | 32.3% | 42.4% | 43.9% | 18.2% | 21.4% | 16.1% | 18.9% | 21.3% |
| CCOc1cc2ncc(C#N)c(Nc3ccc(F)c(Cl)c3)c2cc1NC(=O)/C=C/CN(C)C | -14% (active) | -34.6% (active) | -7.83% (active) | -3.14% (active) | -61.9% (active) | -5.87% (active) | -32.1% (active) | -82.7% (active) | 6.54% (active) | -41.1% (active) | -35.8% (active) | -87.2% (active) | -53.8% (active) | -41.7% (active) | -79.7% (active) | -49.2% (active) | -83.8% (active) |
| C[C@@H](Nc1cc(F)cc(F)c1)c1cc(C(=O)N(C)C)cc2c(=O)cc(N3CCOCC3)oc12 | 53.5% | 84.4% | 57.9% | 54.5% | 88.2% | 3.43% (active) | -13.3% (active) | 40% | 85.4% | -12.4% (active) | 34.2% | 64.8% | 60.5% | 25.2% | 55.8% | 55.3% | 66.5% |
| COC(=O)c1ccc2c(C(=Nc3ccc(N(C)C(=O)CN4CCN(C)CC4)cc3)c3ccccc3)c(O)[nH]c2c1 | 6.5% (active) | 62.4% | 53.2% | 64.5% | 68.5% | 53.2% | 33.6% | 91.3% | 82.2% | 47.4% | 55.8% | 72.6% | 67.4% | 33.5% | 20.2% | 84.3% | 8.95% (active) |
| Cc1cccc(C)c1N1C(c2ccccc2)=NNC12C=CC(=O)c1c(O)cccc12 (configuration not stated) | 56.9% | 75.6% | 69.6% | 90.8% | 70.5% | 86% | 83.3% | 51.7% | 70.3% | 96.2% | 44.7% | -90.1% (active) | 103% | 78.7% | 45.3% | 98.5% | 75.9% |
| Cn1ccnc1C(=O)/C=C/c1ccc(CC(=O)Nc2ccc(C(F)(F)F)cc2)cc1 | 1.17% (active) | 3.07% (active) | -25.8% (active) | 22.9% | 43.1% | 53.5% | 9.94% (active) | 9.48% (active) | 6.64% (active) | 3.52% (active) | 3.71% (active) | 30.6% | 7.25% (active) | 8.41% (active) | 6.67% (active) | 0.221% (active) | 4.24% (active) |
| CC(C)(C)c1nc(-c2cccc(NS(=O)(=O)c3c(F)cccc3F)c2F)c(-c2ccnc(N)n2)s1 | 50.4% | 75.5% | 94.7% | 41.1% | 114% | 71.9% | 64.5% | 103% | 95.5% | 92.6% | 118% | 87.3% | 73.3% | 79.7% | 48.1% | 85.1% | 44.6% |
| Cc1cc([C@@H](C)Nc2ccccc2C(=O)O)c2nc(N3CCOCC3)cc(=O)n2c1 | 25% | 71.8% | 45.6% | 51.8% | 77.3% | -13.2% (active) | -4.69% (active) | 31.1% | 58.1% | -27.6% (active) | 22.3% | 58% | 35% | 16.4% | 23% | 60.1% | 57% |
| O=C(/C=C/c1ccc2c(c1)OCO2)c1c(O)c2ccccc2oc1=O | 79% | 115% | 93.9% | 102% | 106% | 94.2% | 112% | 104% | 102% | 89% | 95.8% | 104% | 128% | 88.9% | 86.9% | 112% | 93.6% |
| CS(=O)(=O)N1CCN(Cc2cc3nc(-c4cccc5[nH]ncc45)nc(N4CCOCC4)c3s2)CC1 | 18.6% | 25% | 27% | 20.5% | 47.8% | -18.4% (active) | -28.4% (active) | 14.5% | 32.1% | -21.7% (active) | 18.2% | 22.4% | 38.8% | 5.28% (active) | 28.3% | 22.8% | 16.3% |
| COc1ccc(-c2cc3c(C)nc(N)nc3n(C3CCC(OCCO)CC3)c2=O)cn1 (configuration not stated) | 1.95% (active) | 3.64% (active) | -12.6% (active) | -18.8% (active) | -7.57% (active) | -49.9% (active) | -36.9% (active) | -10.5% (active) | -14.7% (active) | -50.5% (active) | -18.1% (active) | -18.5% (active) | 7.56% (active) | 1.58% (active) | 7.89% (active) | -0.799% (active) | 5.53% (active) |
| C[C@@H]1COC(Nc2ccc3ncnc(Nc4ccc(OCc5nccs5)c(Cl)c4)c3c2)=N1 | 17.6% | 18.8% | 10.4% | 59.6% | 25.3% | -3.87% (active) | 0.932% (active) | 31.7% | 9.99% (active) | -17.5% (active) | 1.81% (active) | 50.1% | 76.8% | 45.1% | 30.1% | 46.9% | 18.5% |
| Cc1ccc(NC(=O)c2ccc(CN3CC[C@H](N(C)C)C3)c(C(F)(F)F)c2)cc1Nc1nccc(-c2cncnc2)n1 | -7.54% (active) | -9.27% (active) | 3.4% (active) | 15.3% | -4.76% (active) | 38.6% | 0.261% (active) | -6.36% (active) | 24.9% | -58.9% (active) | 35.9% | -18.3% (active) | 8.15% (active) | 7.04% (active) | -17.4% (active) | -22.7% (active) | 10.4% |
